The target of the first test is RUNX1 (UniProt Q01196). The experiment in a line: RUNX1 binding intensity (PBM fluorescence), RUNX1 alone (arbitrary fluorescence units); higher = stronger binding. Particulars: RUNX1 concentration 2 nM; ETS1 concentration 0 nM. The procedure: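 Cooperative gcPBM on 36-bp genomic probes with neighbouring ETS1 and RUNX1 sites. Recombinant human RUNX1 (2 nM) was incubated alone or with ETS1 (25 nM) and detected with anti-RUNX1 antibody plus Alexa488 secondary. Values are medians over 4 replicate spots; the RUNX1+ETS1 data were normalised to the RUNX1-only data. The probes sit in constant array flanks that are not printed.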
RUNX1, sequence (Q01196 whole entry): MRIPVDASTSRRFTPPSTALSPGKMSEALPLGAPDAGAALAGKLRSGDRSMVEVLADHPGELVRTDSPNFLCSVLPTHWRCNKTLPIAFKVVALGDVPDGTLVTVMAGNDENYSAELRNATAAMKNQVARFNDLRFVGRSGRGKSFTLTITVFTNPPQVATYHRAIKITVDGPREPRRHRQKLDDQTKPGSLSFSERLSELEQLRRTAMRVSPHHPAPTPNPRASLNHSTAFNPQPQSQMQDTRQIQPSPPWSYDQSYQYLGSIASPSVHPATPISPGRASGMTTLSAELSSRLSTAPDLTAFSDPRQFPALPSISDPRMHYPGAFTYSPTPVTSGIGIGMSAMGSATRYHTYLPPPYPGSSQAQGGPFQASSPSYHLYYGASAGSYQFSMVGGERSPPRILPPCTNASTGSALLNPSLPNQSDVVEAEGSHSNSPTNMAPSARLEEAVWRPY
In turn, TTGTCGGGTATGGGATGTGGGCAGAGAGTATGATGG came in with an RUNX1 binding intensity of 866.
As to TTTCACTTCCGGCATGTTTTTCACCCACAGGGATAT, the RUNX1 binding intensity came to 1130.
As to AGAACAGCAGGAAATAAATACCCACCTCAGGACTGC, the RUNX1 binding intensity was 822.
Same read-out and setting: then GACTTGGGGGAAGTGGCTTGGTTTGCGTGGTTTCTC, with 952; and AGGCCGCTTCCTCCCACATGAAACCGCAGGCTTCGG, with 3590.
Still for that read-out and setting: then ACGTACGGGATGTGGGAGGTTTGTTTTGACCACACC, with 830; and GTGAACTTCCTCCCCCACTGCCTATTTTTACCGCAG, with 1820.
On the same count and under the same terms, the result for GCCCCCGGAAGCTGTCGCCCCGTGCGGTGTGTGCTG reads 787.
On to AACACCACTTCCTACTGTGAAACCACACTGTATTTG, for which the RUNX1 binding intensity turned out to be 1200.
In turn, CCCCTTCCCGTTCTCCGAAAGTGCGCGGGTTGGAGC returned an RUNX1 binding intensity of 792.
Turning to TCACCTCATCACAGGAAACCGCGAGCACCTCCTCCT, the RUNX1 binding intensity came to 1610.
In turn, GGGCAGGCCGGATGTGGGAGACCACAAAGCCCAAGG gave an RUNX1 binding intensity of 820.
As to TGTTCAGGAACAGGAAATGAAACCCCGCAGCTTTGA, the RUNX1 binding intensity turned out to be 748.
Turning to AATGGGCTTGGTTTCCTGTGGGTTTGTAGCTTTGTA, the RUNX1 binding intensity is 899.
As for AGTCAAACAGGATGTGGCTGGGGAGGCGGTTGTCAC, the RUNX1 binding intensity was found to be 725.
In turn, GTATCACTTCCTGTTTTCCTCTGTGGCTTACTGCTG had an RUNX1 binding intensity of 1300.
On to TAAGAGATTTCCTGTAAAGGTAACCACCAGCAAAGA, for which the RUNX1 binding intensity is 721.
GAGGCGTTTCCGCCTCCTTTTCGCGGTTGCCTTCTC showed an RUNX1 binding intensity of 1060.
On to AGACCCGGAAATGGTGGGTGTTTCTTGCAACCACGG, for which the RUNX1 binding intensity came out at 668.
The sequence TGATCAGCAAAAGGAAGTGGTTAACATGGCCCAGAA registered an RUNX1 binding intensity of 825.
On to GTCACAGGAAAGAAGGAGCCTCGCCTTAACCGCACC, for which the RUNX1 binding intensity is 1170.
Same read-out and setting: then GGCCGGGGGCAGGAAGCTGCGGCGCTGGCTCCCCCC, with 649.
In turn, CACTGCGGAAGCAGTGTAGAGAGGTGGTTATCAGTG showed an RUNX1 binding intensity of 784.
The sequence CTTTGCAGGAAGCTGGGGTTCACCCACAGCCTTGTT showed an RUNX1 binding intensity of 729.
Take TGCTTCTGAGGAAGTGATCTGTGGTCAAAGAAAGAA: the RUNX1 binding intensity came out at 891.
Regarding CGCCTACTCTACTTCCGCGGTCGGCCGGGTAAGGAC, the RUNX1 binding intensity came to 2130.
With CCAAGTGTAAAACGGAAGCTCAACCACGAATCTTAC, the RUNX1 binding intensity was determined as 800.
AACAAACCGGATGGGGTTGCCACCCGCAATCTTGTC gave an RUNX1 binding intensity of 826.
CACCTCAGCTTCCTGTGTAGCTGGGACCACAGGCAT returned an RUNX1 binding intensity of 827.
Sequence GGGCTATTGTTTCCTCCCCCATGTGACCACAGCCTC had an RUNX1 binding intensity of 994.
The sequence AGGCAGCACAGGAAGTTATAACCACATGTACACTTG displayed an RUNX1 binding intensity of 781.
CCTCAATTTCCTGGCCAGAGAAACCACTGCCTCTCA: the RUNX1 binding intensity came out at 1030.
On the same count and under the same terms, then CTCCTGTTCCGGCTCAAAGGGAAACCGCTGCTTTTC, with 1210; and GTGACGGATATCCACCGGGCCCTGTGGTTTCCAACA, with 822; and GAGGAGGAAAGCGGAAGCGCTGCCCGCAGTGGTAGG, with 651.
In the case of TGGCAGCGGGTGCGGAAACCACAGGCCTCCAGGCTT, the RUNX1 binding intensity stood at 1480.
On to CGCCTGCCCCACTTCCGCCCGGACCCGCAGCCCCTA, for which the RUNX1 binding intensity turned out to be 1240.
TTAGGCAGAGCTCATTTCCGCCCACATCAAAAGTAA showed an RUNX1 binding intensity of 867.
With GGATGAACAGGAAGCTAAAGTAAATACCACAGTGAC, the RUNX1 binding intensity was determined as 764.
On the same count and under the same terms, the result for GGGCTCCCAGAAGGATGTGGTTTCTGAGTACGTTGG reads 906.

In a further test the target is T1, ETS1 (UniProt P14921).
T1 sequence: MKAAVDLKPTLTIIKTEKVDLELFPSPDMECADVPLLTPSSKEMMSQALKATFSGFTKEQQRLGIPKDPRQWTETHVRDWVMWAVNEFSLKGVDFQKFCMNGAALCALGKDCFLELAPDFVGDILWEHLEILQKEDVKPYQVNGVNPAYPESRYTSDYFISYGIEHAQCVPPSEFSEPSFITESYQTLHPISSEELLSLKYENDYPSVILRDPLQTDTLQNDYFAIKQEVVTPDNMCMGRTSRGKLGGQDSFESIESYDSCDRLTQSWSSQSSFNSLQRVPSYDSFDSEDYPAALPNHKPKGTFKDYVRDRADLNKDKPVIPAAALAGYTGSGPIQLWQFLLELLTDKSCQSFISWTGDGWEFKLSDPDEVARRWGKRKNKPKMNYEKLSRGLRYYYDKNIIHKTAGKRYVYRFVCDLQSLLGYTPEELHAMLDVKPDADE
The experiment in a line: ETS1 binding intensity (PBM fluorescence) in presence of RUNX1, normalised to ETS1-only experiment (arbitrary fluorescence units); higher = stronger binding. Particulars: ETS1 concentration 1 nM; RUNX1 concentration 25 nM.
Consider TTGTCGGGTATGGGATGTGGGCAGAGAGTATGATGG, for which the ETS1 binding intensity turned out to be 835.
TTTCACTTCCGGCATGTTTTTCACCCACAGGGATAT: the ETS1 binding intensity was 3980.
Same read-out and setting: then AGAACAGCAGGAAATAAATACCCACCTCAGGACTGC, with 1050; and GACTTGGGGGAAGTGGCTTGGTTTGCGTGGTTTCTC, with 546.
In the case of AGGCCGCTTCCTCCCACATGAAACCGCAGGCTTCGG, the ETS1 binding intensity was 1590.
Take ACGTACGGGATGTGGGAGGTTTGTTTTGACCACACC: the ETS1 binding intensity stood at 936.
Take GTGAACTTCCTCCCCCACTGCCTATTTTTACCGCAG: the ETS1 binding intensity worked out at 596.
In the case of GCCCCCGGAAGCTGTCGCCCCGTGCGGTGTGTGCTG, the ETS1 binding intensity amounted to 2000.
Regarding AACACCACTTCCTACTGTGAAACCACACTGTATTTG, the ETS1 binding intensity was 588.
Take CCCCTTCCCGTTCTCCGAAAGTGCGCGGGTTGGAGC: the ETS1 binding intensity is 361.
As to TCACCTCATCACAGGAAACCGCGAGCACCTCCTCCT, the ETS1 binding intensity worked out at 5440.
For the sequence GGGCAGGCCGGATGTGGGAGACCACAAAGCCCAAGG, the ETS1 binding intensity is 27500.
Still for that read-out and setting: then TGTTCAGGAACAGGAAATGAAACCCCGCAGCTTTGA, with 11300.
For AATGGGCTTGGTTTCCTGTGGGTTTGTAGCTTTGTA, the ETS1 binding intensity came out at 685.
Still for that read-out and setting: then AGTCAAACAGGATGTGGCTGGGGAGGCGGTTGTCAC, with 4660.
As for GTATCACTTCCTGTTTTCCTCTGTGGCTTACTGCTG, the ETS1 binding intensity was determined as 3330.
Still for that read-out and setting: the result for TAAGAGATTTCCTGTAAAGGTAACCACCAGCAAAGA reads 714.
As to GAGGCGTTTCCGCCTCCTTTTCGCGGTTGCCTTCTC, the ETS1 binding intensity was 761.
For AGACCCGGAAATGGTGGGTGTTTCTTGCAACCACGG, the ETS1 binding intensity amounted to 2290.
On to TGATCAGCAAAAGGAAGTGGTTAACATGGCCCAGAA, for which the ETS1 binding intensity is 4770.
In the case of GTCACAGGAAAGAAGGAGCCTCGCCTTAACCGCACC, the ETS1 binding intensity is 2930.
As for GGCCGGGGGCAGGAAGCTGCGGCGCTGGCTCCCCCC, the ETS1 binding intensity amounted to 3390.
As for CACTGCGGAAGCAGTGTAGAGAGGTGGTTATCAGTG, the ETS1 binding intensity is 680.
As to CTTTGCAGGAAGCTGGGGTTCACCCACAGCCTTGTT, the ETS1 binding intensity is 857.
Still for that read-out and setting: the result for TGCTTCTGAGGAAGTGATCTGTGGTCAAAGAAAGAA reads 2040; that for CGCCTACTCTACTTCCGCGGTCGGCCGGGTAAGGAC, 754.
In the case of CCAAGTGTAAAACGGAAGCTCAACCACGAATCTTAC, the ETS1 binding intensity is 2960.
On to AACAAACCGGATGGGGTTGCCACCCGCAATCTTGTC, for which the ETS1 binding intensity was 5130.
For CACCTCAGCTTCCTGTGTAGCTGGGACCACAGGCAT, the ETS1 binding intensity stood at 888.
Same read-out and setting: the result for GGGCTATTGTTTCCTCCCCCATGTGACCACAGCCTC reads 776.
Regarding AGGCAGCACAGGAAGTTATAACCACATGTACACTTG, the ETS1 binding intensity came to 11900.
For the sequence CCTCAATTTCCTGGCCAGAGAAACCACTGCCTCTCA, the ETS1 binding intensity came to 526.
As to CTCCTGTTCCGGCTCAAAGGGAAACCGCTGCTTTTC, the ETS1 binding intensity came to 907.
Same read-out and setting: then GTGACGGATATCCACCGGGCCCTGTGGTTTCCAACA, with 1200; and GAGGAGGAAAGCGGAAGCGCTGCCCGCAGTGGTAGG, with 8570; and TGGCAGCGGGTGCGGAAACCACAGGCCTCCAGGCTT, with 1520.
CGCCTGCCCCACTTCCGCCCGGACCCGCAGCCCCTA: the ETS1 binding intensity is 3210.
The same measure, in the same setting: then TTAGGCAGAGCTCATTTCCGCCCACATCAAAAGTAA, with 1990; and GGATGAACAGGAAGCTAAAGTAAATACCACAGTGAC, with 3860; and GGGCTCCCAGAAGGATGTGGTTTCTGAGTACGTTGG, with 3520.

For the origin of these results see the supplement of paper PMC10681739.
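Wherever RUNX1 binding intensity (PBM fluorescence), RUNX1 alone is given: Full-length recombinant human RUNX1 bound to double-stranded 36-bp genomic probes on a high-density microarray, scored as Alexa488 fluorescence per spot via anti-RUNX1 antibody, median of four replicate spots.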
